# Screening results (PubChem BioAssay)
# In the library only some 15% were active in any assay of this set; here they are far more common.
# Gal4-VP16 FLuc: counter-screen for ROR gamma inhibitors: Gal4-VP16 reporter | Drosophila S2 Gal4-VP16 UAS-luciferase, luminescence, 20 h | actives 3.5% (n = 310,000) | Potency, µM (titrated, usually from 53.6 µM), inactives show top-dose activity, negative = inhibition, actives largely listed as inhibitors;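 note: Gal4-VP16 expression switched on by copper sulfate through the metallothionein promoter; nearly all actives have a fitted effect of over 50% in size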
# DT40 TDP1 CPT: growth inhibition of DT40 Tdp1-/-;hTDP1 cells with camptothecin (screen for TDP1 inhibitors). chicken DT40 Tdp1-/-;hTDP1 cells + 20 nM CPT, ATP luminescence, 48 h. Potency, µM (top dose mostly 46.2 µM), without a hit: top-dose activity change, negative = growth inhibition, most hits filed as inhibitors. actives 12% (n = 420,000). AID 686979; note: nearly all actives have a fitted effect of over 55% in size
#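 Cell growth measured by CellTiter-Glo luminescence after a minimum 48 h, 37 C compound exposure with 20 nM CPT in Tdp1-knockout DT40 cells stably expressing hTDP1, seeded 400/well; qHTS titration format.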
# RORgamma inh: inhibitors of mouse ROR gamma transcriptional activity. actives 5.4% (n = 310,000). Drosophila S2 Gal4-RORgamma UAS-luciferase reporter, 20 h. Potency, µM (titrated, usually from 53.6 µM), for inactives: at the top dose activity change, negative = inhibition, hits mostly inhibitors. P51450; note: nearly all actives have a fitted effect of over 60% in size
#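 A Gal4/UAS one-hybrid system in insect cells: metallothionein-promoter Gal4–ROR gamma fusion plus Photinus luciferase reporter. Copper sulfate 700 uM final, 20 hr ambient incubation, luminescent detection after 10 min with reagent.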
# ELG1 DNA repair: blocks ELG1-dependent DNA repair in HEK293T cells | actives 2.3% (n = 330,000) | AID 504467 | HEK293T ELG1-luciferase reporter, luminescence, 16 h; DNA damage induced by 5-fluorouridine | Potency, µM (top dose mostly 46.1 µM), inactives show top-dose activity change, negative = inhibition, actives largely listed as inhibitors; note: nearly all actives have a fitted effect of over 55% in size
#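 Step one: seed 2,000 cells per well. Step two: pin-transfer compound or DMSO alongside 5-fluorouridine. Step three: incubate 16 hr, 37 °C, 5% CO2. Step four: add ONE-Glo, wait 30 min, read luminescence.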
# DT40 TDP1 no CPT: qHTS for Inhibitors of human tyrosyl-DNA phosphodiesterase 1 (TDP1): qHTS in cells in absence of CPT | DT40 Tdp1-/- hTDP1 cells, no CPT, ATP luminescence, 48 h | Potency, µM (doses to about 46.2 µM), for inactives: at the highest dose activity change, negative = growth inhibition, usual class: inhibitors | actives 15% (n = 420,000) | AID 686978, 2013; note: nearly all actives have a fitted effect of over 55% in size
#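 Chicken DT40 Tdp1-/- cells complemented with human TDP1, screened without camptothecin (DMSO vehicle only), 400 cells/well. Compounds pin-transferred, cells incubated at 37 °C for at least 48 hr. Growth read as ATP-dependent luminescence (CellTiter-Glo, 30 min at RT).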
# 12-LOX inh: ALOX12 (human) lipoxygenase inhibition. P18054. Potency, µM (titrated, usually from 108 µM), without a hit: at the highest dose activity change, negative = inhibition, usual class: inhibitors. actives 1.1% (n = 580,000). AID 1671190. purified 12hLO, xylenol orange hydroperoxide absorbance
# Target sequence (P18054 whole entry, looked up): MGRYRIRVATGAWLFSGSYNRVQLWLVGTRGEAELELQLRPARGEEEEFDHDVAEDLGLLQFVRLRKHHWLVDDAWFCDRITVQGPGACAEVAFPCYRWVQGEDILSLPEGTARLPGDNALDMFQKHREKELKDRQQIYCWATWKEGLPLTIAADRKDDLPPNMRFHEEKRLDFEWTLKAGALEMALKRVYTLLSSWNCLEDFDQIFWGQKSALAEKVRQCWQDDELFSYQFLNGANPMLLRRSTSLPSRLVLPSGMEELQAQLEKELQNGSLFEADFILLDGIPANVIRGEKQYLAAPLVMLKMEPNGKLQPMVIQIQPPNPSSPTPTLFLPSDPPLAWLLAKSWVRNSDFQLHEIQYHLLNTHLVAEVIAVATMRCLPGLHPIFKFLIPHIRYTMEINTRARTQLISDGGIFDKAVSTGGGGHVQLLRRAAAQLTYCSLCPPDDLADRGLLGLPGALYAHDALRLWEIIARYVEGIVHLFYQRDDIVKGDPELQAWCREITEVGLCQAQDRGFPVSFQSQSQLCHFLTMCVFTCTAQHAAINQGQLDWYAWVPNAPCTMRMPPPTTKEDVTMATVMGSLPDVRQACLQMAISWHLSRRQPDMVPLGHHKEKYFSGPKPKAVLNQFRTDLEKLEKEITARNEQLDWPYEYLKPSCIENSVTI
#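 Purified human 12hLO at 150 nM in 25 mM Hepes, 0.01% Triton X-100, pH 7.0, preincubated 15 min at room temperature with compound. Reaction started with 40 uM arachidonic acid, 30 min at room temperature. Hydroperoxide measured by Fe-xylenol orange, 573/405 nm absorbance ratio.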
# Starred values were filed as active, the others as inactive; ? = inconclusive; / = not tested or not shown; [ ] = another dose, or the depositor's remark. Calls come from the whole dose curve; as a rule, active = well fitted curve in the direction sought with a large enough effect; inconclusive = small, poorly fitted or top-dose-only effect, or another doubt; inactive = no such curve, though single readings can be large; an effect the other way counts as inactive or inconclusive. % is set by controls: 0 for no effect and ±100 for the full control effect; potency is the fitted concentration of half-maximal effect.
SMILES,Gal4-VP16 FLuc,DT40 TDP1 CPT,RORgamma inh,ELG1 DNA repair,DT40 TDP1 no CPT,12-LOX inh
COc1ccc(C(=O)Nc2ccc(Cl)cc2C(=O)NCc2ccco2)cc1,-20.5%,5.17µM*,?,?,6.51µM*,-3.1%
O=C(Nc1ccc2c(c1)OCCO2)C(c1cc2ccccc2o1)N1CCN(C/C=C/c2ccccc2)CC1 (centres undefined),/,14.6µM*,/,/,16.4µM*,?
CCNC(=O)CNC(=O)c1cc(-c2ccc(F)cc2)nc2ccccc12,/,/,/,/,/,-13.4%
CCn1cnc2c1c(=O)n(CC(=O)NCc1ccccc1Cl)c(=O)n2Cc1ccccc1,/,/,/,/,/,-20.0%
Cc1cccc([C@H]2C[C@@H](O)[C@@H](O)[C@@H]2NC(=O)C2CCOCC2)c1,/,/,/,/,/,32.2%[176 µM]
CCOc1ccccc1NC(=S)NCc1ccco1,?,-0.7%,10µM*,2.2%,-13.0%,-32.5%
COc1ccc(C(=O)CCC(=O)N2CCN(c3cc(C)ccc3C)CC2)cc1,-8.7%,16.4µM*,32.3%,-3.0%,?,-5.9%
COc1cccc(CNC(=O)c2cnc3sc(N4CCCC4)nn3c2=O)c1OC,/,3.2%,/,/,-14.7%,0.4%
COc1ccc(CC(=O)N2CCN(C(=O)c3ccco3)CC2)cc1,1.0%,3.9%,0.1%,7.9%,-15.3%,-29.3%
Cc1ccc(C2=NC(C)(C)N=C2SCC(=O)Nc2ccc(C)c(C)c2)cc1,/,/,/,/,/,-8.0%
O=c1oc2ccccc2c(N2CCN(c3cccc(C(F)(F)F)c3)CC2)c1CN1CCCC1,/,/,/,/,/,41.4%
Cc1cc(NC(=O)Cn2cccc2-c2nc(-c3ccc4c(c3)OCO4)no2)n[nH]1,/,/,/,/,/,-12.3%
COc1ccc(N=c2scc(-c3ccc(S(=O)(=O)N4CCOCC4)cc3)n2CCCO)cc1,5.62µM*,/,?,14.6µM*,/,/
CC(=O)N1CCN(Cc2nnc3cc(-c4nc(-c5ccccc5)no4)ccn23)CC1,/,/,/,/,/,48.9%
COc1ccc2c(c1)c(=O)c(C(=O)c1ccc(C)cc1)cn2Cc1ccccc1F,/,?,/,/,?,4.4%
CCC(=O)N1CCc2cc(Br)cc(S(=O)(=O)N3CCCC(C(=O)N(C)c4ccc(Br)cc4)C3)c21 (centres undefined),/,18.4µM*,/,/,?,-13.9%
N#Cc1ccc(COC(=O)c2cc(-c3ccccc3)c(N3CCOCC3)s2)cc1,/,/,/,/,/,6.7%
COc1ccc2[nH]cc(CCNc3nc(-c4ccc(C(=O)N(C)C)cc4)nc4ccccc34)c2c1,-13.5%,20.6µM*,?,/,7.31µM*,?
Cc1c(C(=O)NN)sc(=S)n1C,-13.6%,-12.2%,10.7%,0.0%,-9.6%,0.0%
S=C(NC1CCCCC1)NC1CCCCC1,?,/,2.82µM*,/,/,/
O=C(c1ccc(S(=O)(=O)Cc2ccccc2F)c([N+](=O)[O-])c1)N1CCCC1,-13.6%,18.4µM*,-23.9%,20.3%,?,2.7%
